This assay is described as follows: viability profiling in RPMI8226 myeloma cells – cell-based, resazurin fluorescence, basal, 24 h, PK04 Diversity Set, profiling panel (AID 1180).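 Also: RPMI8826 multiple myeloma cell line at 5000 cells per well; test concentration not given here.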 The note with it: higher = more signal. (In general: Resazurin is reduced to fluorescent resorufin, in cell work by metabolically active cells.)
Molecule `COC(=O)[C@H](C)NC(=O)CCC1CC(OC(=O)NCc2cccc3ccccc23)CC2(CCCC(COC(=O)NCc3ccccc3)O2)O1` (stereo partly specified) showed a z-score of 1.42. For `O=C1CCCC=C1C(O)C1CCCCC1` (stereo unspecified) the value was 0.289; for `COc1ccc(COC(=O)NN=C2C[C@@H](O)[C@@H](O)[C@@H]3[C@@H]4C(=O)N(Cc5ccccc5)C(=O)[C@@H]4CC[C@@H]23)cc1`, 1.12; for `CO[C@H]1COC(=O)CC=C[C@H](C)[C@H](OC)COC(=O)[C@@H](C)NC(=O)CC=C[C@@H]1C`, 0.379. With `CC(C)CON=C1[C@H]2CCn3c(=O)n(C)c(=O)n3[C@H]2[C@H](O)[C@@H]2O[C@H]12`, the z-score was -0.347. For `CCOC(=O)CCN1C(=O)[C@H]2[C@H]3[C@H](O)[C@H](O)CC(=NOCC=C(C)CCC=C(C)C)[C@@H]3CC[C@H]2C1=O` the value was -0.871; for `CC[C@@H](c1ccccc1)n1c(=O)n2n(c1=O)[C@H]1[C@H](O)[C@@H]3O[C@@H]3C(=NOCc3ccccc3)[C@H]1CC2`, -2.34; for `CC(CCN1CCCc2nc(C)c(C)cc21)=NO[C@@H](C)c1cn([C@H](CO)Cc2ccccc2)nn1`, -0.789. For the molecule `COC(=O)[C@H](C)NC(=O)CCC1CC(OC(=O)NCCc2ccc(F)cc2)CC2(CCCC(COC(=O)NCC3CCCCC3)O2)O1` (stereo partly specified), the z-score was found to be 0.13.

In turn, `CCOC(=O)[C@H](Cc1ccccc1)NC(=O)CCC1CC(OC(=O)NCc2ccc3c(c2)OCO3)CC2(CCCC(COC(=O)NCCCN3CCCC3=O)O2)O1` (stereo partly specified) yielded a z-score of 1.36. In turn, `CC(CCC(=O)OC[C@H]1O[C@H](C#Cc2ccccc2)C=C[C@@H]1Oc1ccc(C)cc1)=NOC[C@@H](C)[C@H](OCc1ccccc1)C(C)C` yielded a z-score of 0.306. For `CCN1C(=O)[C@H]2[C@H]3[C@H](O)[C@H](O)CC(=NOC[C@@H](O)[C@H]4O[C@@H]5OC(C)(C)O[C@@H]5[C@H]4O)[C@@H]3CC[C@H]2C1=O` the value was -0.767; for `CC(C)CON=C1C[C@@H](O)[C@@H](O)[C@@H]2[C@@H]3C(=O)N(Cc4ccc5c(c4)OCO5)C(=O)[C@@H]3CC[C@@H]12`, -0.0253. `C=CC[C@@H]1C=C[C@H](ON=C2C[C@@H](O)[C@@H](O)[C@@H]3[C@@H]4C(=O)N(CC)C(=O)[C@@H]4CC[C@@H]23)[C@@H](CO)O1` had a z-score of -0.216. As to `CO[C@H]1COC(=O)CCC[C@H](C)[C@H](OC)COC(=O)CC=C[C@@H]1C`, the z-score was 0.541. For the molecule `COc1ccc2c(c1)O[C@@H](c1cccc(C(F)(F)F)c1)[C@H](O)C2=O`, the z-score came to 0.8.

As for `CC(CCN1CCCc2nc(C)c(C)cc21)=NOC[C@@H](O)COCc1ccco1`, the z-score was 0.592. As for `CCN1C(=O)[C@H]2[C@H]3[C@H](O)[C@H](O)CC(=NO[C@@H]4O[C@H](CO)[C@@H](O)[C@H](O)[C@H]4O)[C@H]3CC[C@H]2C1=O`, the z-score amounted to 0.064. For `CCOC(=O)[C@H](CC(C)C)NC(=O)CCC1CC(OC(=O)NCc2ccc3c(c2)OCO3)CC2(CCCC(COC(=O)NCCOc3ccccc3)O2)O1` (stereo partly specified) the value was 0.632. `O=C1C2=CC[C@H]3C(=O)N(c4ccc(F)cc4F)C(=O)[C@H]3[C@H]2[C@H](O)[C@@H]2O[C@H]12` gave a z-score of -0.035.

With `CC(=O)OC[C@H]1O[C@H](C#CCCc2ccccc2)C=C[C@@H]1OC(C)=O`, the z-score was -0.0728. Turning to `CC(C)=NOC(C)CN1CCCc2nc(C)c(C)cc21` (stereo unspecified), the z-score was -0.572. Turning to `COC(=O)[C@H](C)NC(=O)CCC1CC(OC(=O)NCc2cccc3ccccc23)CC2(CCCC(COC(=O)NCCOc3ccccc3)O2)O1` (stereo partly specified), the z-score came out at 0.564. As for `C[C@@H]1CC[C@@H](C(=O)O)N[C@H]1c1cccc(N2CCOCC2)c1`, the z-score came to 0.198. For `COC(=O)[C@@H]1CC[C@H](C)[C@@H](c2ccc(Br)cc2)N1C[C@H](O)CN=[N+]=[N-]` the value was 0.385; for `CCOC(=O)[C@H](Cc1ccccc1)NC(=O)CCC1CC(OC(=O)NCCc2ccc(F)cc2)CC2(CCCC(COC(=O)NCc3cccc(C(F)(F)F)c3)O2)O1` (stereo partly specified), 0.864; for `COc1cccc([C@H]2Oc3ccc(OC)cc3C(=NOCC[C@@H]3C=C[C@H](OC(C)=O)[C@@H](COC(C)=O)O3)[C@@H]2O)c1`, -0.583. Consider `CC(=O)OC[C@H]1O[C@H](CC=NO[C@@H](C)c2cc(-c3c(C)cc(C)cc3C)no2)C=C[C@@H]1OC(C)=O`, for which the z-score was found to be 0.138. The molecule `CCOC(=O)NN=C1C[C@@H](O)[C@@H](O)[C@@H]2[C@@H]3C(=O)N(c4ccc(F)cc4F)C(=O)[C@@H]3CC[C@H]12` gave a z-score of 0.241. `O=C1[C@H]2[C@H]3[C@H](O)[C@H](O)CC(=NO[C@@H]4O[C@H](CO)[C@@H](O)[C@H](O)[C@H]4O)[C@H]3CC[C@H]2C(=O)N1C[C@@H]1CCCO1` gave a z-score of -0.39. For `CCOC(=O)[C@H](Cc1ccccc1)NC(=O)CCC1CC(OC(=O)NCCc2ccc(F)cc2)CC2(CCCC(COC(=O)NCCC(C)C)O2)O1` (stereo partly specified) the value was 1.16; for `CO[C@H]1COC(=O)[C@H](C)COC(=O)[C@@H](OCc2ccccc2)C=C[C@@H]1C`, -0.476. Consider `O=C1[C@H]2[C@H]3[C@H](O)[C@H](O)CC(=NOC[C@@H](O)COCc4ccco4)[C@@H]3CC[C@H]2C(=O)N1Cc1ccccc1`, for which the z-score is 0.569. `CC(C)=CCCC(C)=CCON=C1C[C@@H](O)[C@@H](O)[C@@H]2[C@@H]3C(=O)N(Cc4ccc5c(c4)OCO5)C(=O)[C@@H]3CC[C@H]12` registered a z-score of -0.402. The molecule `COC(=O)[C@H](C)NC(=O)CC=C[C@@H](C)[C@@H]1C=C[C@H](O)[C@@H](CO)O1` returned a z-score of -0.845. For `COc1ccc(COC(=O)NN=C2C[C@@H](O)[C@@H](O)[C@@H]3[C@@H]4C(=O)N(C[C@@H]5CCCO5)C(=O)[C@@H]4CC[C@@H]23)cc1`, the z-score was 0.115.

The record behind these values is PubChem BioAssay.
